According to PubChem BioAssay AID1002 (National Center for Advancing Translational Sciences (NCATS), 2008):
Calls of active or inactive are those of the source.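 Rule for the calls: active = compound given an inhibitor call from its dose-response curve against AmpC beta-lactamase with detergent added; inactive = the rest.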

target: Beta-lactamase (Escherichia coli (strain K12)) (UniProt P00811); experiment: Confirmation Concentration-Response Assay for Inhibitors of AmpC Beta-Lactamase (assay with detergent); settings: purified AmpC, nitrocefin absorbance 480 nm, 0.01% Triton
Experimental: NIH Molecular Libraries Screening Centers Network [MLSCN] NIH Chemical Genomics Center [NCGC] MLSCN Grant: MH079825-01 Assay Provider: Shoichet, Brian K. This aggregation profiling approach exploits the sensitivity of aggregate formation to detergent. Inhibition of b-lactamase is measured in the presence and absence of 0.01% Triton X-100 (Feng 2007). This particular assay is a confirmation of previous qHTS (Inglese, 2006), Pubchem AID 584, assay with presence of 0.01% Triton X-100. For a related assay without detergent, see AID 585. Compounds that inhibit only in the absence of detergent are considered likely promiscuous aggregators. In this confirmation assay, AmpC activity was measured by following the absorbance at 480 nm. Nitrocefin is a chromogenic substrate: while nitrocefin is yellow (lmax 390 nm), the product of its hydrolysis is red (lmax 486 nm, 17,000 M-1). AmpC beta-lactamase was provided by Prof Brian Shoichet's lab, UCSF.
Buffer: 1. 20 mM phosphate buffer, pH 7.0, 0.01 % Triton X-100 2. Reagents/Controls. 3. Buffer in row 32 as negative control (no enzyme). 4. 3 nM AmpC final concentration in rows 1-31. Assay Steps: Six uL of reagents were dispensed to 1536-well Greiner black clear bottom plates. Compounds (23 nL) were transferred via Kalypsys PinTool. The plates were incubated for 15 min at room temperature, and then 2 uL of 800 uM solution of nitrocefin was added to start the reaction. The plates were immediately transferred to and read every 20 seconds for 3 minutes on ViewLux (Perkin-Elmer) High-throughput CCD imager using 480 nm absorbance protocol.

Sequence of Beta-lactamase (Escherichia coli (strain K12)) (P00811 whole entry, looked up): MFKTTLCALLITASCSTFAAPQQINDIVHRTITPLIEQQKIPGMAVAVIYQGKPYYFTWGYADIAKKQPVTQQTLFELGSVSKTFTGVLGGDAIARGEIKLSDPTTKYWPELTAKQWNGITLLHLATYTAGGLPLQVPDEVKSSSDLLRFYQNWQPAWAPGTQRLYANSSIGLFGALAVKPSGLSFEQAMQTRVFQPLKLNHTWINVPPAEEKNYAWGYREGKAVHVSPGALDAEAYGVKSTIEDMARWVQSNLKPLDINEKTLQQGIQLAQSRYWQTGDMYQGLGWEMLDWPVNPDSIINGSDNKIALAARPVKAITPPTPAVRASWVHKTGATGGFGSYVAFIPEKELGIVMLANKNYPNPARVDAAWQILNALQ

Potency, active:
Cc1ccccc1CS(=O)(=O)c1nnc([C@H](CC(C)C)NC(=O)OC(C)(C)C)o1 11 µM
CC(C)[C@H](NC(=O)OC(C)(C)C)c1nnc(S(=O)(=O)Cc2c(F)cccc2Cl)o1 1.8 µM
CC(C)(C)OC(=O)N[C@@H](Cc1ccccc1)c1nnc(S(=O)(=O)Cc2cccc(F)c2)o1 15 µM
COC(=O)CS(=O)(=O)c1nnc([C@H](Cc2ccccc2)NC(=O)OC(C)(C)C)o1 9.4 µM
CC(C)C[C@H](N)c1nnc(S(=O)(=O)Cc2cccc(F)c2)o1 8.6 µM
CC(C)(C)OC(=O)NCCc1nnc(S(=O)(=O)Cc2ccc(Cl)cc2Cl)o1 0.066 µM
CC(C)(C)OC(=O)N[C@@H](Cc1ccccc1)c1nnc(S(=O)(=O)Cc2ccccc2)o1 16 µM
CCC(C)[C@@H](NC(=O)OC(C)(C)C)c1nnc(S(=O)(=O)Cc2cccc(C)c2)o1 (some centres undefined) 10 µM
CC[C@@H](C)[C@H](NC(=O)OC(C)(C)C)c1nnc(S(=O)(=O)Cc2cc(C)ccc2C)o1 10 µM
